In PubChem BioAssay (NCI):
Compounds without any hit were thinned out: in the full panel of roughly 83,000, 20% have a hit.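 How to read the values: 0–100, growth inhibition (40 = 60% inhibited); 0, no net growth; -100 to 0, cell death (-40 = 40% of starting cells died; -100 = all dead).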 Unmarked numbers belong to inactive results. Activity calls are given as the source filed them. The calls were made as follows: active = growth percent below 10; inactive = the rest.

Key:
Experiment in all cases: NCI-60 one-dose screen, 48 h (100 = growth as untreated, 0 = no growth, -100 = all killed)
Settings in all cases: 10 µM unless noted
SK-MEL-2 melanoma = tested on: SK-MEL-2 melanoma
EKVX NSCLC = tested on: EKVX NSCLC
SN12C renal = tested on: SN12C renal
UO-31 renal = tested on: UO-31 renal
TK-10 renal = tested on: TK-10 renal
ACHN renal = tested on: ACHN renal
CAKI-1 renal = tested on: CAKI-1 renal
A498 renal = tested on: A498 renal
CCRF-CEM leukemia = tested on: CCRF-CEM leukemia
MOLT-4 leukemia = tested on: MOLT-4 leukemia
SR leukemia = tested on: SR leukemia
RPMI-8226 leukemia = tested on: RPMI-8226 leukemia
OVCAR-8 ovarian = tested on: OVCAR-8 ovarian
OVCAR-5 ovarian = tested on: OVCAR-5 ovarian
OVCAR-4 ovarian = tested on: OVCAR-4 ovarian
SK-OV-3 ovarian = tested on: SK-OV-3 ovarian
IGROV1 ovarian = tested on: IGROV1 ovarian
OVCAR-3 ovarian = tested on: OVCAR-3 ovarian
HS 578T breast = tested on: HS 578T breast
NCI/ADR-RES ovarian = tested on: NCI/ADR-RES ovarian

Structure (SMILES)	growth (SK-MEL-2 melanoma)	growth (EKVX NSCLC)	growth (SN12C renal)	growth (UO-31 renal)	growth (TK-10 renal)	growth (ACHN renal)	growth (CAKI-1 renal)	growth (A498 renal)	growth (CCRF-CEM leukemia)	growth (MOLT-4 leukemia)	growth (SR leukemia)	growth (RPMI-8226 leukemia)	growth (OVCAR-8 ovarian)	growth (OVCAR-5 ovarian)	growth (OVCAR-4 ovarian)	growth (SK-OV-3 ovarian)	growth (IGROV1 ovarian)	growth (OVCAR-3 ovarian)	growth (HS 578T breast)	growth (NCI/ADR-RES ovarian)
C=C[C@H]1CCC/C=C/[C@@H]2C[C@H](O)C[C@H]2[C@H](O)/C=C/C(=O)O1	-37.9% (active)	3.38% (active)	5.71% (active)	-11.2% (active)	-45.6% (active)	5.96% (active)	-1.92% (active)	-48.7% (active)	7.38% (active)	0.424% (active)	0.87% (active)	-4.42% (active)	2.59% (active)	13.4%	8% (active)	26.3%	-0.584% (active)	-62.7% (active)	18.8%	5.21% (active)
CS(=O)(=O)c1ccc(C(=O)N/N=C/c2ccccc2O)cc1	40%	25.8%	58.7%	18%	45.8%	28.3%	34.9%	75.2%	15.3%	9.19% (active)	20.4%	48.7%	27.9%	64.7%	43.6%	39.9%	41%	22.8%	81.5%	29.9%
CC(CN1CCN(CC(C)Nc2ccnc3cc(Cl)ccc23)CC1)Nc1ccnc2cc(Cl)ccc12 (centres undefined)	-37.9% (active)	67.3%	57.7%	-49.5% (active)	-48% (active)	19.1%	11.2%	84.7%	5.14% (active)	4.88% (active)	-44.1% (active)	-32.2% (active)	6.74% (active)	57.2%	3.26% (active)	97.2%	28.2%	-7.9% (active)	9.67% (active)	–
COc1ccc(C(=O)OC2C(OC3C(O)COC(O[C@H]4C[C@H]5[C@@H]6CC=C7C[C@@H](O)CC[C@]7(C)[C@H]6CC[C@]5(C)[C@H]4[C@H](C)C(=O)CCC(C)C)C3OC(N)=O)OCC(O)C2O)cc1 (some centres undefined)	-62% (active)	19.5%	44.7%	-39% (active)	-1.71% (active)	40.5%	-36.7% (active)	-80.1% (active)	-25.8% (active)	-42.3% (active)	-14.1% (active)	-32.8% (active)	25.3%	36.3%	44.1%	-37.2% (active)	19.5%	58.3%	-29.9% (active)	86.2%
CC(=O)Oc1c(Cl)c(Cl)c(Cl)c(Cl)c1Cl	90.1%	87.6%	94.1%	81.6%	101%	95.8%	89.2%	86.1%	83.2%	85.6%	106%	73.4%	92.6%	100%	90.3%	91.4%	92%	107%	106%	93.4%
CC1=C(/C=C/C(C)=C/C=C(C(=O)O)\C(C)=C\C(=O)O)C(C)(C)CCC1	94.7%	124%	92%	92.7%	98%	99.9%	117%	91.2%	93.3%	86.3%	95.7%	92%	99.4%	97%	115%	103%	99.2%	110%	105%	102%
O=C1N(Cc2ccccc2Cl)c2ccccc2C12NN=C(c1ccccc1)S2 (centres undefined)	91.3%	58.1%	64.1%	54.2%	105%	59.4%	47.4%	52.8%	57.3%	53.6%	40%	66.3%	45.8%	78.6%	51.8%	83.2%	61.7%	68.7%	69.6%	45.2%
O=C(/C=C/c1cn(-c2ccccc2)nc1-c1ccccc1)OCc1cn(-c2cccc([N+](=O)[O-])c2)nn1	87.8%	85.9%	92.7%	68.7%	98.6%	90.1%	82.5%	66.7%	81.1%	85.8%	87.4%	80.4%	82.6%	94.1%	83.3%	83.5%	98.2%	96.8%	89.9%	95.4%
CC(=O)Oc1ccccc1C(=O)Nc1ncc([N+](=O)[O-])s1	-30.1% (active)	34.7%	15.4%	16.2%	19.4%	55.8%	10.7%	-40.2% (active)	13.9%	-9.45% (active)	13.1%	7.09% (active)	51.3%	63.3%	55.2%	85.5%	26.2%	5.56% (active)	15.6%	20.6%
NC(=O)c1ccc[n+](Cc2ccccc2)c1	110%	94%	101%	93.8%	108%	103%	97.9%	74.5%	93.9%	49%	109%	89.9%	103%	96.2%	102%	113%	111%	107%	98.5%	–
COc1ncnc2[nH]cc(CN3CCN(c4ccc(F)cc4)CC3)c12	103%	97.9%	102%	94.3%	90.1%	104%	98.8%	80%	97.1%	105%	105%	103%	100%	102%	115%	104%	102%	114%	97.5%	–
CCOC(OCC)c1cnc2nc(NC(C)=O)[nH]c(=O)c2n1	95.4%	109%	101%	82.6%	104%	103%	102%	73%	107%	103%	99.9%	106%	102%	101%	107%	106%	101%	113%	102%	–
CCCCCCCCCCCCCCCCCC1=NCCN1CCO	88.9%	78.2%	86%	48.7%	87.9%	60.7%	55.7%	106%	53.9%	30.3%	7.41% (active)	78.9%	70.5%	82.7%	115%	97.9%	25.7%	77%	85.8%	84.5%
C#Cc1cccc(Nc2nc3cc([N+](=O)[O-])ccc3nc2Nc2ccc(O)cc2)c1	-29.5% (active)	23.1%	24.9%	14.6%	3.86% (active)	9.93% (active)	36.4%	49.4%	6.32% (active)	0.253% (active)	3.34% (active)	11.9%	18.3%	45.8%	43.9%	39%	27.2%	-26.2% (active)	44.6%	24.7%
Oc1ccc(-c2nnc3c4[nH]ccc4ncn23)cc1	113%	93.6%	95.2%	76.3%	92.3%	87.9%	84.7%	74.4%	108%	93.3%	82.4%	97.7%	99.6%	113%	102%	99.7%	84%	107%	95%	–
COc1cc(C)c(Cl)cc1C1=NN(c2ccc(S(N)(=O)=O)cc2)C(/C=C/c2ccccc2)C1 (centres undefined)	74.6%	49.3%	20.6%	44.9%	46%	15%	59.5%	64.4%	54.5%	49.9%	66.7%	35.8%	31.7%	104%	28.1%	88.8%	45.8%	51.7%	86.8%	–
